FMDV inh – antivirals against foot and mouth disease virus; Potency, µM (doses to about 57.9 µM), inactives show at the top dose activity change, negative = inhibition, hits mostly inhibitors; 1.2% of 410,000 active; FMDV antiviral cell-based qHTS; calls by dose curve; tested in HEK293T cells; note: read-out not given here; potency is the fitted concentration of half-maximal effect; % is set by controls: 0 for no effect and ±100 for the full control effect; nearly all actives have a fitted effect of over 45% in size
LASV entry inh – Lassa virus entry inhibition | Lassa virus pseudotype entry inhibition, cell reporter | Potency, µM (highest dose often 37.9 µM), inactives show top-dose activity change, negative = inhibition, usual class: inhibitors | 1.2% of 300,000 active | AID 540256; calls by dose curve; tested in HEK293 cells; note: potency is the fitted concentration of half-maximal effect; % is set by controls: 0 for no effect and ±100 for the full control effect; nearly all actives have a fitted effect of over 50% in size
MARV entry inh – Marburg virus entry inhibition. Marburg virus pseudotyped entry inhibition, cell reporter. Potency, µM (series often up to 37.8 µM), inactives show at the highest dose activity change, negative = inhibition, usual class: inhibitors. 1.8% of 300,000 active. AID 540276; calls by dose curve; tested in HEK293 cells; note: potency is the fitted concentration of half-maximal effect; % is set by controls: 0 for no effect and ±100 for the full control effect
HCV inhibitor – blocks hepatitis C virus; Huh7.5.1 HCVcc-Cre infection, luciferase reporter, 44 h; Potency, µM (top dose mostly 41.8 µM), without a hit: top-dose activity change, negative = inhibition, hits mostly inhibitors; 3.4% of 340,000 active; AID 651820; active = well fitted inhibition curve with a large enough effect; inconclusive = small, poorly fitted or top-dose-only effect, or another doubt; inactive = no such curve, though single readings can be large or run the other way; note: potency is the fitted concentration of half-maximal effect; % is set by controls: 0 for no effect and ±100 for the full control effect
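Cells (1,000/well) were plated 4 h before compound, then infected with HCVcc-Cre virus (~0.5 moi). After 44 h further culture, infection was read as luciferase luminescence following a 15 min substrate incubation at room temperature.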
SARS PLpro yeast – SARS-CoV PLP inhibition in yeast; S. cerevisiae expressing SARS-CoV PLpro, growth rescue; 0.19% of 330,000 active; AID 485353; Potency, µM (doses to about 32.9 µM), for the others: at the highest dose activity, positive = growth rescue, most hits filed as activators; calls by dose curve; note: potency is the fitted concentration of half-maximal effect; 0% is about no effect; nearly all actives have a fitted effect of over 55% in size
HCMV antiviral – inhibitors of human cytomegalovirus; HFF cells, HCMV-luciferase reporter, 72 h; stronger effect = lower value; activity change, negative = inhibition, % at 57.5 µM; 4.5% of 410,000 active; in the data active = activity change below about -60%; inconclusive = no clear call, values can overlap the other calls; inactive = above about -39%; note: % is set by controls: 0 for no effect and ±100 for the full control effect
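Steps: HFFs plated, 16 h 37C; compounds added; HCMV-luciferase added to MOI 1 PFU/cell; 72 h 37C; OneGlo reagent, 5 min room temperature; luminescence read, normalized to controls.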
* marks the source's active call; other numbers are inactive results; ? = inconclusive; . = no result given; ! = a repeat was not active; [ ] = another dose, or the depositor's remark. This is a sample that favours compounds with a hit; in the whole collection about 8% have one here.

SMILES	FMDV inh	LASV entry inh	MARV entry inh	HCV inhibitor	SARS PLpro yeast	HCMV antiviral
Cc1ccccc1-c1nc(CN2CCC(C(=O)NC(C)C)CC2)c(C)o1	-13%	7%[46.1 µM]	8%[46.1 µM]	.	.	19
Cc1ccc[n+](CC(=O)/C=C2\N(C)c3ccccc3C2(C)C)c1	?	2%	?	-4%	10%	-98*
Oc1ccc2c3c1O[C@H]1c4[nH]c5c(c4C[C@@]4(O)[C@@H](C2)N(CC2CC2)CC[C@]314)C[C@]1(O)[C@H]2Cc3ccc(O)c4c3[C@@]1(CCN2CC1CC1)[C@@H]5O4	-19%	.	-28%	.	.	.
CC(C)c1ccc(NC(=O)c2cc3c(=O)oc4ccccc4c3s2)cc1	8%	3%[46.1 µM]	?	.	.	?
CCOc1cccc(C2CC(=O)Nc3cc4c(cc32)OCCO4)c1 (stereo not given)	0%	?	2.2µM*	.	.	-22
COc1ccc(-n2nnnc2SCC(=O)Nc2ccccc2N2CCOCC2)cc1OC	-20%	.	.	-1%	3%	-35
O=C(c1ccccc1)c1ccc(Cn2cc(-c3ccccc3)nn2)cc1	-6%	.	.	1.4µM*	-3%	?
O=C(O)c1cc(-c2ccc(Br)s2)nc2ccccc12	50%	.	.	7%	-3%	16
COC(=O)c1ccc(CSc2nnc(-c3c[nH]c4ccccc34)n2C)o1	-14%	.	.	12%	6%	-13
Cc1nc(C)n(CC(=O)NCC2Cc3cc(-c4cccc(OC(F)(F)F)c4)ccc3O2)n1 (stereo not given)	-21%	.	.	.	.	.
COc1cccc(N2CCN(CC(=O)Nc3nnc(-c4ccccc4)s3)CC2)c1	16µM*	0.79µM*	?	6.3µM*	-11%	-21
CN1/C(=C\C=C(C#N)C#N)C(C)(C)c2ccccc21	-20%	.	.	5%	1%	-3
O=C(CC1N=C2c3ccccc3N=C(SCc3ccccc3F)N2C1=O)NCc1ccc2c(c1)OCO2 (stereo not given)	44%	22%[46.1 µM]	.	.	.	23
NC(=O)C1(N2CCCCC2)CCN(C(=S)Nc2cc(F)cc(F)c2)CC1	-8%	-21%[46.1 µM]	1%[46.1 µM]	-1%	1%	-64*
CCCn1c(=O)c2sccc2n2c(CCCC(=O)Nc3cccc(CC)c3)nnc12	-19%	-2%[46.1 µM]	.	.	.	?
O=C(c1ccc(N2CCCC2)c([N+](=O)[O-])c1)N1CCN(S(=O)(=O)c2ccccc2)CC1	?	-22%	-6%	14µM*	-4%	2
CC1(C)CC(C(=O)Nc2ccccc2)C(=O)O1 (stereo not given)	18%	3%	8%[46.1 µM]	5%	.	7
COc1ccc(C2CC(c3cccc(Cl)c3)=NN2c2ccc(S(N)(=O)=O)cc2)cc1 (stereo not given)	?	.	.	13µM*	10%	1
COc1ccc(S(=O)(=O)N2CCC(N3CCN(Cc4ccc(F)cc4)C(=O)C3=O)CC2)cc1	-29%	-1%[46.1 µM]	.	.	.	-9
COc1cccc2c1-c1c(O)cccc1C2=O	-9%	.	.	1%	-2%	-3
CCc1c(C)c2ccc(O)c(CN3CCN(c4ccccc4)CC3)c2oc1=O	?	?	?	.	.	-61*
N#Cc1cccc(-c2nc3cnc(N4CCOCC4)nc3n(C[C@H]3CCCO3)c2=O)c1	-14%	.	.	.	.	.
CCOc1cccc2sc(N(CCCN(C)C)C(=O)c3ccc(C(=O)c4ccccc4)cc3)nc12	-11%	?	?	?	-4%	-77*
COc1cccc(C(=O)NC2CC3CCCC(C2)N3CC(=O)Nc2ccccc2C(F)(F)F)c1 (stereo not given)	-22%	?	11µM*	6.3µM*	0%	?
COc1ccc(/C=C(\C#N)C(=O)NCc2cccs2)cc1OC	-2%	1%	1%	21%	-29%	1
SMILES	FMDV inh	LASV entry inh	MARV entry inh	HCV inhibitor	SARS PLpro yeast	HCMV antiviral
Cc1c(N/C=C/C(=O)C(F)(F)F)c(=O)n(-c2ccccc2)n1C	-13%	-2%[46.1 µM]	6%[46.1 µM]	9%	1%	-9
O=C1NCCN1c1ccccc1	-4%	?	18%	10%	.	-79*
CC(C)=CC(=O)Nc1ccccc1C(N)=O	13%	16%	6%	11%	1%	-74*
Nc1c2c(nc3ccc(Br)cc13)N(Cc1ccccc1)CC2	-10%	-2%	-35%	10µM*	15%	-32
COc1ccc(-c2c(C)c3ccc(O)c(CN4CCC(C)CC4)c3oc2=O)cc1OC	-3%	4%[46.1 µM]	.	.	.	6
O=C(/C=C/Nc1ccccc1)C(F)(F)F	-15%	5%	?	7%	-1%	-80*
CCCCNc1c(-c2ccc(OC)c(Sc3ccc(OC)cc3)c2)nc2ccccn12	-27%	.	.	10µM*	0%	.
CSc1ccc(/C=N/n2c(C3CCCCC3)n[nH]c2=S)cc1	-10%	?	?	-6%	0%	?
CCN(Cc1ccccc1OC)CC1CCCN(CCc2cccc(OC)c2)C1 (stereo not given)	-16%	?	?	?	-2%	42
CCOC(=O)c1c(NC(=O)CCCOc2ccc(Cl)cc2)sc2c1CCC2	14%	-4%[46.1 µM]	.	.	.	10
COCc1c(C#N)c(NCc2cc(OC)c(OC)c(OC)c2)nc(C)c1[N+](=O)[O-]	14µM*	?	?	11µM*	0%	-34
CCN(CC)S(=O)(=O)c1cc(C(=O)Nc2ccncc2)ccc1Cl	.	-29%	?	?	0%	-87*
Cc1cc2n(n1)C(c1ccccc1)Nc1ccccc1-2 (stereo not given)	5%	?	3%	25µM*	-5%	19
COc1ccc(-c2noc(CSc3nnc(CCc4ccccc4)n3-c3ccccc3)n2)cc1OC	.	4.1µM*	-1%	11µM*	-3%	-31
COc1ccc(Cl)cc1NC(=O)CSC1=NN2CCCC(=O)N=C2S1	?	7%[46.1 µM]	?	?	-3%	-71*
Cc1cc2nc(-c3ccc(SCc4ccc(C#N)cc4)nc3)[nH]c2cc1C	?	?	-1%	11µM*	-5%	?
COc1ccc(OCC(=O)Nc2cc(-c3nn(C)c(=O)c4ccccc34)ccc2OC)cc1	?	?	4.1µM*	8.9µM*	-9%	16
CCOc1ccc2nc(N3CCC(C(=O)N4CCC5(CC4)OCCO5)CC3)sc2c1	22%	-2%	?	?	2%	33
CCOC(=O)c1ccccc1NC(=O)CSc1cccc[n+]1[O-]	-4%	2%	1%	5%	2%	12
COCCOC(=O)C1=C(C)NC(=S)NC1c1ccc(OCC(=O)N2CC(C)OC(C)C2)c(OC)c1 (stereo not given)	-2%	.	.	8%	.	0
CCOC(=O)c1c(Oc2ccc(C(=O)OC)cc2)nnc(-c2ccccc2)c1-c1ccccc1	?	?	?	.	.	-9
CCOC(=O)CNC(=O)C1c2cc(OC)c(OC)cc2C(=O)N(C)C1c1ccccc1F (stereo not given)	-11%	0%	-1%	2%	0%	40
